Assay results from PubChem BioAssay (NCI).
The panel holds about 83,000 compounds, 20% with a hit somewhere; the sample as a whole holds those more often.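 Compound tested at a single concentration for 48 hours in 96-well plates; a percent growth value below 10 was scored as active.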 Values without a mark were called inactive. Calls of active or inactive are those of the source.

How the values were obtained:
Test in all cases: NCI-60 one-dose screen, 48 h (100 = growth as untreated, 0 = no growth, -100 = all killed)
Conditions in all cases: 10 µM unless noted
DU-145 prostate = system: DU-145 prostate
K-562 leukemia = system: K-562 leukemia
MALME-3M melanoma = system: MALME-3M melanoma
MDA-MB-231 breast = system: MDA-MB-231 breast
RXF 393 renal = system: RXF 393 renal
SF-268 CNS = system: SF-268 CNS
SF-295 CNS = system: SF-295 CNS
SF-539 CNS = system: SF-539 CNS
UACC-257 melanoma = system: UACC-257 melanoma
M14 melanoma = system: M14 melanoma

SMILES | growth (DU-145 prostate) | growth (K-562 leukemia) | growth (MALME-3M melanoma) | growth (MDA-MB-231 breast) | growth (RXF 393 renal) | growth (SF-268 CNS) [%] | growth (SF-295 CNS) | growth (SF-539 CNS) | growth (UACC-257 melanoma) | growth (M14 melanoma)
CC(=O)c1ccc(Nc2nc(SCC(C)C)nc(-c3ccccc3)c2C#N)cc1 | 107% | 95.4% | 94.9% | 73.5% | -1.29% (active) | 72 | 17% | 63.9% | 105% | 103%
O=S(=O)(Nc1ccc2c(c1)OCO2)c1ccc(-c2cnc(C3CC3)o2)cc1 | 44.6% | 12.3% | 46.2% | 46.2% | 34.9% | 53.6 | 9.2% (active) | 33% | 55% | 22.8%
CC(C)(C)c1ccc(-c2nnc(-c3nc4ccccc4nc3Cl)o2)cc1 | 86.2% | 65.9% | 101% | 90.5% | 88.4% | 42 | 103% | 93.8% | 61.9% | 93.1%
c1n[nH]cc1-c1nc2ccc3[nH]ncc3c2c2c1CCCC2 | 20.4% | 33.9% | 11.5% | 49.1% | -51.4% (active) | 27 | 29.5% | 11% | 37.1% | 7.13% (active)
CN(C)C(=O)c1cc(-c2ccc3ncnc(NCc4ccccc4)c3c2)cnc1N | 55.6% | 95.9% | 101% | 70% | -4.14% (active) | 65.7 | 91.7% | 90.4% | 94.4% | 109%
NS(=O)(=O)c1ccc(Nc2nc(SCc3ccccc3)nc3ccccc23)cc1 | 61.7% | 14.4% | 81.7% | 53.9% | 45.5% | 73.2 | 59.9% | 48.8% | 92.8% | 75%
CCCn1cnc2c(c1=N)C(c1ccc(F)cc1)c1sc3c(C)cccc3c1O2 (stereo not given) | 27.5% | 5.29% (active) | 47.1% | 53% | -39% (active) | 53.8 | -0.689% (active) | -27.1% (active) | 70.8% | 9.53% (active)
O=C(c1ccc(O)c(C(=O)N2Cc3ccc(OCCC[P+](c4ccccc4)(c4ccccc4)c4ccccc4)cc3C2)c1)N1Cc2cccc(F)c2C1 | 99% | 27.1% | 73.2% | 92.9% | 96.4% | 92.7 | 84.9% | 55.6% | 48.5% | 95.1%
Cc1cc(S(=O)(=O)N(C)C)cc(NCC(=O)NC(=O)NCC(C)C)c1C | 85.1% | 97.1% | 106% | 85.6% | 64.8% | 81.5 | 100% | 97.1% | 103% | 100%
COc1cc2oc(-c3cccc(N)c3)cc(=O)c2c(OC)c1OC | 108% | 107% | 101% | 100% | 117% | 104 | 93.4% | 99.6% | 119% | 111%
COc1ccc([C@@H]2[C@@H](O)C(=O)N2c2cc(OC)c(OC)c(OC)c2)cc1F | 12.3% | 8.16% (active) | 64.1% | 21.3% | 24.9% | 32 | 5.85% (active) | -0.902% (active) | 58.6% | 3.94% (active)
CNC(=O)c1cc(Oc2ccc3nc(NC(=O)c4cccc(OC(F)(F)F)c4)sc3c2)ccn1 | 75.4% | 61.8% | 76.8% | 76.1% | -1.69% (active) | 81.8 | 77.8% | 63.9% | 77.6% | 93.9%
C[C@@H](Nc1ncnc2ccc(-c3cnc(Cl)c(NS(C)(=O)=O)c3)cc12)c1ccccc1 | 34.1% | 73.9% | 59.2% | 49% | -17.5% (active) | 42.5 | 46% | 44.5% | 60.9% | 69.1%
Cc1ccc(N2C(=O)/C(=C/C=C/c3ccco3)SC2=S)cc1 | 100% | 61.2% | 91.4% | 94.9% | 74.6% | 105 | 99.1% | 101% | 88.3% | 103%
CNC(=O)c1cc(Oc2ccc3nc(NC(=O)c4ccc(N5CCOCC5)c(C(F)(F)F)c4)sc3c2)ccn1 | 98.2% | 71.9% | 94.2% | 84.9% | -31.3% (active) | 92.8 | 26.5% | 68.3% | 96.2% | 85.9%
CNC(=O)c1cc(Oc2ccc3nc(NC(=O)c4cc(N5CCOCC5)cc(C(F)(F)F)c4)sc3c2)ccn1 | 86.1% | 67.2% | 87.1% | 76.2% | -9.02% (active) | 86 | 44.6% | 91.5% | 82.4% | 77.5%
Cn1cc(-c2cc(N)n3nc(-c4cn(C)c5ccccc45)cc3n2)c2ccccc21 | 88.1% | 7.81% (active) | 84% | 76.4% | 95.6% | 100 | 95.9% | 84.1% | 107% | 32.1%
CC(=O)Nc1cccc(Nc2nc(N[C@@H](C)c3ccccc3)c3ccccc3n2)c1 | 11.4% | -19% (active) | 47% | -22.1% (active) | -48.3% (active) | 27.3 | 8.33% (active) | -44% (active) | 55.3% | -10.7% (active)
COc1ccc([C@H]2[C@H](O)C(=O)N2c2cc(OC)c(OC)c(OC)c2)cc1F | 14.6% | 8.75% (active) | 65.9% | 24.5% | 27% | 37.4 | 8.48% (active) | -5.31% (active) | 57.7% | 2.83% (active)
Cn1cc(-c2nc(N)nnc2-c2c[nH]c3ccc(Br)cc23)c2cc(Br)ccc21 | 64.8% | 12.2% | 43% | 62.5% | 39.8% | 61.3 | 11.7% | 43.8% | 82.9% | 20.7%
O=C(Nc1ccc2c(ccn2Cc2ccccn2)c1)c1cnccn1 | 95.6% | 107% | 106% | 86.7% | 47.8% | 84.1 | 97.5% | 96.4% | 102% | 106%
CC(=O)c1ccc(Nc2nc(SCC(C)C)nc(-c3ccc(F)cc3)c2C#N)cc1 | 113% | 106% | 114% | 106% | 118% | 114 | 118% | 105% | 106% | 115%
Cc1ccc(NC(=O)CNc2cc(C(N)=O)cc(F)c2C)c(Cl)c1 | 87.2% | 94.2% | 106% | 67% | 36.2% | 81.7 | 101% | 89.8% | 107% | 103%
CC(C)c1ccc(NCc2cn(-c3ccc(C(=O)O)cc3)nc2-c2cc(C(F)(F)F)cc(C(F)(F)F)c2)cc1 | 89.6% | 79.8% | 71% | 91.8% | 97.2% | 88.1 | 98.5% | 83.6% | 94.9% | 86%
COC(=O)c1ccc(NC2=C/C(=N/S(=O)(=O)c3ccc(C(=O)O)cc3)c3ccccc3C2=O)cc1 | 7.85% (active) | 0.527% (active) | -89.3% (active) | -21.6% (active) | -14.6% (active) | 37.7 | 91.5% | -83.1% (active) | -6.94% (active) | 67.4%
